Assay outcomes: PubChem BioAssay, Paczesny and Yang Labs, IUPUI and University of Michigan
Only a selection was taken, and hits are over-represented in it overall.
ST2 IL33 inh: blocks human ST2 binding to IL-33; Q01638; AlphaLISA ST2-Fc/biotin-IL-33 interaction, 1 h; inhibition, % for hits at 17 µM; hit rate 2.3% among 78,000; AID 1259354; in the data active = inhibition above about 30%
An asterisk follows results filed as active; i = inactive.

SMILES | ST2 IL33 inh
C=CC[C@@H]1CC=C[C@@H](C)N1C(=O)CCc1c(C)nn(C)c1C | i
O=C(Nc1nnc(CCS(=O)(=O)c2ccc(Cl)cc2)s1)C1CCCCC1 | i
CC1CCC2(OC1)OC1CC3C4CC=C5CC(OC6OC(C)C(OC7OC(C)C(OC8OC(CO)C(O)C(O)C8O)C(O)C7O)C(O)C6OC6OC(C)C(O)C(O)C6O)CCC5(C)C4CCC3(C)C1(O)C2C (stereo unspecified) | i
CCOc1ccccc1NS(=O)(=O)c1cc([N+](=O)[O-])ccc1C | i
Cc1ncc2c(c1CNC(=O)c1ccccc1F)CCN(C(=O)/C=C/c1ccc(F)c(F)c1)C2 | i
COc1cccc(OC)c1C(=O)Nc1ccc(C(C)C)cc1 | i
c1ccc([C@H]2CN3CCSC3=N2)cc1 | i
O=C(Nc1ccc2nn(-c3ccc(Cl)cc3)nc2c1)c1cccc(F)c1 | i
COCc1cc(C)nc(N2CCCCC2)c1C#N | i
Cc1nnc(CN2CCOc3c(O)cc(-c4cccc(Cl)c4)cc3C2)s1 | i
Cc1c(N=Cc2cc([N+](=O)[O-])ccc2N(C)C2CCCCC2)c(=O)n(-c2ccccc2)n1C | 47.0%*
COc1ccc(CN2CCN(Cc3cccc([N+](=O)[O-])c3)CC2)c(OC)c1OC | i
Cc1ccc(NC(=O)C(NS(=O)(=O)c2ccc3c(c2)oc(=O)n3C)C(C)C)c(C)c1 (stereo unspecified) | i
O=C(c1ccc2c(c1)C1C=CCC1C(c1ccc([N+](=O)[O-])cc1)N2)N1CCCCCC1 (stereo unspecified) | 40.0%*
Cc1ccc(C2CC(c3ccc(F)cc3)=NN2c2ccccc2)o1 (stereo unspecified) | 40.0%*
CCN(CC)C(=O)CC[C@@H]1CNC(=O)[C@@H]2C[C@H](NC(=S)Nc3ccccc3)CN12 | 36.0%*
O=C(Nc1cccc(-c2nc3ccccc3o2)c1)c1cc(=O)c2ccccc2o1 | i
O=C1C[C@H]2CC[C@@H](CN1)N2C(=O)Cc1ccc(NC(=O)C2CC2)cc1 | 43.0%*
O=S(=O)(c1ccccc1)c1nc(-c2ccc(Cl)cc2)oc1NCc1ccco1 | i
COc1ccc2nc(Nc3nnc(-c4ccccc4)o3)sc2c1 | i
O=C(N[C@H]1CCN2C(=O)c3cc(-c4cccc(C(F)(F)F)c4)ccc3NC(=O)[C@@H]2C1)c1ccncc1 | i
CC[N+](C)(C)Cc1ccccc1Br | i
O=[N+]([O-])c1cccc(N=Cc2ccc(Br)c([N+](=O)[O-])c2)c1 | i
Cc1cc(C)c(S(=O)(=O)N2CCN(c3cc(-c4ccccc4C)ncn3)CC2)cc1C | i
CCOc1cccc(C(=O)Nc2ccc(C)cc2[N+](=O)[O-])c1 | i
SMILES | ST2 IL33 inh
Cc1cccc(-n2cc(CN(C)Cc3c(C)noc3C)cn2)c1 | i
Cc1cc(S(=O)(=O)N=C2C=CC(=O)c3ccccc32)ccc1Cl | 42.0%*
Brc1ccc(-c2cc3ccccn3c2)cc1 | 34.0%*
O=C(NCc1ccccn1)C1COc2ccccc2O1 (stereo unspecified) | i
O=c1[nH]c(/C=C/c2ccccc2)nc2sc3c(c12)CCCC3 | i
Cc1ccc(Cl)cc1NC(=O)CN1CCN(Cc2ccccc2F)S1(=O)=O | 97.0%*
c1cncc(OC2CCN(c3nc4nonc4nc3N3CCSCC3)CC2)c1 | i
Oc1oc(-c2ccc(Br)cc2)nc1C=Nc1ccccn1 | i
Cc1noc(C)c1C(=O)N1CCC2(CC1)CN(CC1CCOC1)CCN2C (stereo unspecified) | i
CC(=O)Nc1ccc(S(=O)(=O)N2CCN(c3nc(C)cc(N(C)C)n3)CC2)cc1 | i
COc1cc([N+](=O)[O-])ccc1-c1ccc(/C=C2\C(=O)N(c3cccc(Cl)c3)N=C2C)o1 | i
O=C(CN1C(=O)CSc2ccc(S(=O)(=O)N3CCCCC3)cc21)NCCN1CCCC1 | i
N#CSC(C#N)Cc1ccc([N+](=O)[O-])cc1 (stereo unspecified) | 51.0%*
COc1ccc(N2C(=O)CC(C(=O)N3CCCCC3C)C2c2ccc(F)cc2)cc1 (stereo unspecified) | i
Cc1cc(Br)cc2c1N(C)C(=O)/C2=C1\SC(=Nc2ccc(F)cc2)NC1=O | 33.0%*
Cn1c(C(O)(c2ccccc2)c2nc3ccccc3n2C)nc2ccccc21 | i
Cc1ccc(NC(=O)C(c2ccccc2)c2ccccc2)c([N+](=O)[O-])c1 | 41.0%*
Cc1ccc(Cl)cc1NC(=O)c1cnc2scc(C)n2c1=O | i
COc1cc(C[C@H]2COC(=O)[C@@H]2Cc2ccc(O)c(OC)c2)ccc1O | i
O=C(Nc1nnc(-c2ccc(F)cc2)o1)c1ccc(S(=O)(=O)N2CCCC2)cc1 | i
O=C(Nc1cccc(C(F)(F)F)c1)N[C@H]1[C@H](O)[C@@H](N2CCCCC2)[C@@H]2OC[C@H]1O2 | i
COc1ccc(C(=O)NCCNc2ccc([N+](=O)[O-])cc2)cc1Cl | i
Cn1c(C(=O)Nc2cccc(Cl)c2)cc2c(=O)n3ccccc3nc21 | i
O=C1c2[nH]nc(-c3ccccc3)c2C(c2ccc(O)cc2)N1c1ccccc1 (stereo unspecified) | i
O=C(C[C@@H]1O[C@H](CNC(=O)NC2CCCCC2)[C@@H](O)[C@H]1O)Nc1ccccc1 | i
O=C(Nc1ccc(F)cc1)c1cccc([N+](=O)[O-])c1 | i
COc1cccc(C(=O)Nc2ccccc2C(=O)NC2CCCCC2)c1 | i
